# Screening results from PubChem.
# MBD2 inh – MBD2-methylated oligo binding inhibition. Q9UBB5. TR-FRET, MBD2 binding to methylated oligonucleotide. inhibition, % at 4.4 µM. hit rate 0.31% among 370,000; in the data active = inhibition above about 13%
# UHRF1 MBD2 ctr – blocks human UHRF1 binding to methylated DNA; inhibition, % at 4.4 µM; hit rate 0.75% among 370,000; Q96T88; UHRF1 binding to methylated oligo, TR-FRET; in the data active = inhibition above about 21%;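 note: UHRF1 SRA domain binding a hemimethylated CpG hairpin DNA probe; 0% = median of test compound wells and 100% = reference inhibitor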
# PLCb3 inh – blocks human PLC-beta3 enzyme activity; Q01970; Purified PLC-beta3, fluorogenic substrate, fluorescence; AID 720704; hit rate 0.18% among 370,000; inhibition, % at 12.2 µM; in the data active = inhibition above about 11%;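 note: 0% = median of compound wells on plate and 100% = full blocker control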
# PLC-gamma1 inh – blocks human PLC-gamma1 enzyme activity. purified PLC-gamma1, fluorogenic substrate, fluorescence. hit rate 0.84% among 370,000. P19174. inhibition, % at 12.2 µM; in the data active = inhibition above about 9.5%
# LEDGF integ inh – blocks HIV-1 LEDGF/p75-dependent DNA integration; inhibition, % at 3.7 µM; hit rate 0.64% among 370,000; TR-FRET IN-LEDGF/p75 DNA integration, Eu/Cy5;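 active = inhibition above the screen-wide mean plus 3 SD, cut at about 13% in these data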;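 note: signal is the Cy5 over europium emission ratio at 671 and 618 nm; 0% = plate median of compound wells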
# IN multimer up – counter-screen for LEDGF/p75 integration inhibitors: HIV-1 integrase multimerization activators | TR-FRET HIV-1 integrase multimerization, biochemical | hit rate 17% among 2,000 | activation, % at 7.7 µM | shares compounds with LEDGF integ inh | AID 1053131; in the data active = activation above about 8.9%
# TRFRET interf – counter-screen for LEDGF/p75 integration inhibitors: TR-FRET optical interference | shares compounds with LEDGF integ inh | TR-FRET optical interference counterscreen, HIV-1 IN multimerization | inhibition, % at 7.7 µM | 2,000 tested, under 10 active | AID 1053135;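 active = inhibition above the mean over all tested compounds plus 3 SD, which no compound reached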;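 note: 0% = integrase with antibodies and DMSO and 100% = antibodies without integrase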
# LEDGF integ conf – confirmation of HIV-1 LEDGF/p75-dependent integration inhibitors. shares compounds with LEDGF integ inh. TR-FRET LEDGF/p75-dependent HIV-1 integration, biochemical. inhibition, % at 3.7 µM. hit rate 36% among 2,000; in the data active = inhibition above about 14%
# Starred values were filed as active, the others as inactive; . = not tested or not shown. This is a sample that favours compounds with a hit; in the whole collection about 2.4% have one here.
SMILES,MBD2 inh,UHRF1 MBD2 ctr,PLCb3 inh,PLC-gamma1 inh,LEDGF integ inh,IN multimer up,TRFRET interf,LEDGF integ conf
CCOC(=O)N1CCN(S(=O)(=O)c2ccc(C(=O)N(CCCN(C)C)c3nc4cc(OC)ccc4s3)cc2)CC1,0,3,2,5,2,.,.,.
C=CCN1CCc2nc(N)sc2CC1,12,4,-36,-18,14*,0,-2,3
C=CCn1c(N)c(C(=O)Nc2ccccc2)c2nc3ccccc3nc21,-5,-9,-145,-124,21*,2,-7,0
CC1SC(=S)N(c2ccc(N(C)C)cc2)C1=O (stereo not drawn),-9,0,-4,-1,20*,1,-3,0
CC(C)CN=Cc1c(O)c([N+](=O)[O-])cc2oc3c(c12)CCCC3,-14,-13,-15,-3,49*,0,1,66*
Cc1nonc1N1CCN(Cc2cn[nH]c2-c2ccc3c(c2)OCO3)CC1,3,1,-2,-1,53*,0,2,0
COC(=O)[C@]12C[C@H](CC(=O)NCc3ccc(OC)c(OC)c3)C(=O)N(Cc3cccc4ccccc34)C1=C[C@H](COCc1ccccc1)O[C@@H]2C,3,0,0,3,-4,.,.,.
CCCC/C=C1/[C@H](c2ccccc2)N(C)C2=N[C@H](c3ccccc3)CC(=O)N21,3,0,-1,-2,-4,.,.,.
COc1ccc2nc(NC(=O)c3ccccc3C(=O)O)sc2c1,-1,-3,-2,1,-1,.,.,.
CCC(=O)NC(c1cccs1)c1ccc2cccnc2c1O (stereo not drawn),-4,-6,-27,-21,-10,.,.,.
O=C(Cc1ccccc1)NN1C(=O)C2C3C=CC([C@@H]2C1=O)C31CC1 (stereo partly drawn),-5,-1,2,0,-1,.,.,.
Cc1ccccc1NC(=O)Cc1nc(COC(=O)c2ccc([N+](=O)[O-])cc2)cs1,3,-2,-8,-1,-6,.,.,.
O=C1C(N2CCOCC2)=C(n2nnc3ccccc32)C(=O)c2ccccc21,-14,-4,0,4,40*,3,-11,45*
CC12C(=O)N(c3ccccc3C(=O)O)C(=O)C1C1C=CC2C1 (stereo not drawn),2,-2,0,2,5,.,.,.
O=C(N/N=C\C=C\c1ccc([N+](=O)[O-])o1)c1cccs1,9,43*,-33,-17,36*,11*,-38,57*
O=S(=O)(Nc1ccc(O)c2ncccc12)c1ccccc1F,-11,-6,-72,-51,29*,1,-6,44*
OC(C#CCN1CCCC1)(c1ccccc1)c1cccc(F)c1 (stereo not drawn),-7,-1,1,3,5,.,.,.
O=c1cc(-c2ccc(O)cc2)oc2c(C3O[C@H](CO)[C@@H](O)[C@H](O)[C@H]3O)c(O)cc(O)c12 (stereo partly drawn),1,-9,-3,4,2,.,.,.
C=CCN1C(=O)[C@@H](CC(=O)NCc2cccc3ccccc23)[C@]2(C(=O)OCC)CCCCC/C=C/12,2,1,6,3,8,.,.,.
O=C1c2cc(O)c(O)cc2S(=O)(=O)C1c1ccccc1 (stereo not drawn),2,27*,10,6,23*,2,-8,8
Oc1ccc(N=Cc2ccc(OCc3ccccc3)cc2)cc1,-3,8,-7,-5,34*,22*,-78,35*
CCc1ccc2c(c1)C(NC(C)=O)C(=O)N2CCN1CCOCC1 (stereo not drawn),-9,-2,-8,-1,15*,-1,3,33*
O=C(Cn1cnc2cc([N+](=O)[O-])ccc2c1=O)NC1CCS(=O)(=O)C1 (stereo not drawn),3,1,-3,-3,20*,1,-3,0
COc1ccc(CC(=O)Nc2ccc(C)cc2S(=O)(=O)N2CCOCC2)cc1OC,1,2,-1,-2,-3,.,.,.
CCOC(=O)C1CCCN(Cc2ccccc2Cl)C1 (stereo not drawn),0,-3,1,-2,16*,-2,12,2
CCOC(=O)C1=C(O)/C(=C\c2ccc(CNS(=O)(=O)c3ccc(Br)cc3)o2)N=C1C,-2,5,-86,-79,22*,3,-11,-3
